Experimental data reported in PubChem BioAssay (NCATS).
“And” between values parts separate entries of the source, which are not always exact repeats. Identical values can stand only once. Results filed as inconclusive are left out. Where a call stands in place of a potency, no number is given. The source made the active and inactive calls. Unless noted, calls follow the shape of the full dose curve.

What was measured:
[1] = Cell Viability - HepG2 (AID 433); conditions: qHTS;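 also: potency is read from the fitted curve at half-maximal effect; cells exposed to compound for 40 hours; potency for ATP loss meaning cytotoxicity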
Summary of the method: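 Cytotoxicity read as ATP loss (CellTiter-Glo luminescence) after 40 hr compound exposure of HepG2, 1500 cells/well, 37 °C. AC50 by Hill equation; 0% set by DMSO, 100% inhibition by 100 uM tamoxifen.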

[2] = Cell Viability - MRC5 (AID 434); conditions: MRC5 lung fibroblast viability, qHTS;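 also: potency is read from the fitted curve at half-maximal effect; cells exposed to compound for 40 hours at 37 °C; potency reflects cytotoxicity seen as loss of intracellular ATP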
Summary of the method: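 ATP luminescence read-out (CellTiter-Glo, 20 min RT) after 40 hr, 37 °C compound exposure of 1500 MRC5 cells/well. Data normalized to DMSO (basal) and 100 uM tamoxifen (100% inhibition); AC50 from standard Hill equation.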

[3] = target: Glucocorticoid receptor (Homo sapiens) (UniProt P04150); test: qHTS assay for small molecule agonists of glucocorticoid receptor signaling (AID 588532; active = well fitted curve in the direction sought with a large enough effect in the signal ratio, with a control signal flat; the % refers to the signal ratio); conditions: HeLa MMTV-bla, beta-lactamase ratio, agonist, 18 h; stronger effect = higher value; percent of dexamethasone control, DMSO zero
Summary of the method: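 MMTV-bla HeLa beta-lactamase reporter cells in 1% charcoal/dextran FBS medium, compounds up to 92 uM for 18 h at 37 C, CCF4 readout; normalized to 0.1 uM dexamethasone (100%), EC50 and efficacy from Hill fits.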

[4] = target: Glucocorticoid receptor (Homo sapiens) (UniProt P04150); test: qHTS assay for small molecule antagonists of glucocorticoid receptor signaling (AID 588533; active = well fitted inhibition curve with a large enough effect in the signal ratio, with a control signal flat, not every such curve was filed as active; the % refers to the signal ratio); conditions: HeLa MMTV-bla, GRE beta-lactamase ratio, antagonist mode, 18 h; series mostly up to 76.8 µM
Summary of the method: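 Antagonist-mode qHTS: compound titrations added to GRE-bla HeLa cells, then dexamethasone 2 nM final; 18 h, 37 C. CCF4 FRET fluorescence normalized to dexamethasone and DMSO; IC50 from Hill fit.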

[5] = target: Peroxisome proliferator-activated receptor gamma (Homo sapiens) (UniProt P37231); test: qHTS assay for small molecule agonists of peroxisome proliferator-activated receptor gamma signaling (AID 588536; active = well fitted curve in the direction sought with a large enough effect in the signal ratio, with a control signal flat, not every such curve was filed as active; the % refers to the signal ratio); conditions: HEK293 PPARg-UAS-bla, beta-lactamase ratio, 16 h, percent of rosiglitazone response, DMSO as zero; series mostly up to 76.7 µM
Summary of the method: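 Beta-lactamase reporter read-out: CCF4 fluorescence (ex 405, em 460/530 nm) after 2 h at RT. HEK293 GeneBLAzer cells were treated for 16 h at 37 C. Hill fits gave EC50 and efficacy versus 2 uM rosiglitazone (100%) and DMSO (0%).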

[6] = target: Vitamin D3 receptor (Homo sapiens) (UniProt P11473); test: qHTS assay for small molecule antagonists of vitamin D receptor signaling (AID 588541); conditions: HEK293T VDR-UAS-bla, beta-lactamase ratio, antagonist mode; series mostly up to 76.7 µM;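 also: receptor activated by calcitriol during compound treatment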
Summary of the method: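 VDR-UAS-bla HEK293T cells in 2% charcoal-stripped FBS were stimulated with 1-alpha,25-dihydroxyvitamin D3 (3 nM final) plus compound for 16 h at 37 C. The beta-lactamase CCF4 readout was normalized to 50 nM agonist and DMSO, and Hill fits gave IC50.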

[7] = target: Vitamin D3 receptor (Homo sapiens) (UniProt P11473); test: qHTS assay for small molecule agonists of vitamin D receptor signaling (AID 588543); conditions: HEK293T VDR-UAS-bla, beta-lactamase ratio, 16 h; series mostly up to 76.8 µM
Summary of the method: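 Agonist-mode beta-lactamase reporter: HEK293T VDR-UAS-bla cells in charcoal-stripped 2% FBS, compound series 16 h 37 C, CCF4 2 h RT. EC50 from Hill fit, scaled against DMSO and 50 nM calcitriol control.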

[8] = qHTS assay for small molecule activators of the nuclear factor-kappa B (NF-kB) signaling pathway (AID 651749; active = well fitted activation curve with a large enough effect in the signal ratio; the % refers to the signal ratio); conditions: NF-kB-bla ME-180 cells, beta-lactamase FRET ratio, 16 h; stronger effect = higher value
Summary of the method: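 In this qHTS format, compounds acting as activators increase NF-kB-driven beta-lactamase in ME-180 cells, measured as disrupted FRET after 16 hr exposure at 37C and 5% CO2.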

[9] = qHTS assay for small molecule antagonists of the retinoid-related orphan receptor gamma (ROR-gamma) signaling pathway - cell viability counter screen (AID 720652; active = well fitted curve in the direction sought with a large enough effect in the repeat runs; an effect the other way counts as inactive or inconclusive;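 also: CHO reporter cells with doxycycline-induced ROR-gamma expression; compound exposure lasted 16 hr before ATP read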); conditions: RORgamma reporter cell line viability counter screen; series mostly up to 92.2 µM
Summary of the method: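 Steps: seed CHO cells bearing TET-inducible ROR and ROR response element-luciferase; rest 5 hr at 37 C; add compound, then doxycycline; incubate 16 hr; add CellTiter-Glo and read luminescence as ATP-based viability.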

[10] = target: Mitogen-activated protein kinase 10 (Mus musculus) (UniProt Q61831); test: JNK3 AlphaScreen Assay (AID 530; active = well fitted curve in either direction with a large enough effect, not every such curve was filed as active;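 also: kinase came from lysate of stimulated human HepG2 cells; signal reports phosphorylation of biotinylated GST-cJun 1-79 at Ser73 with 10 µM ATP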); conditions: JNK3 lysate, c-Jun phosphorylation; series mostly up to 57.1 µM
Summary of the method: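 Activity was read by AlphaScreen after JNK3-containing HepG2 lysate (cytokine pre-activated) phosphorylated biotinylated GST-cJun with 10 uM ATP at room temperature. Phospho-Ser73 cJun antibody with Protein-A acceptor beads provided detection.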

[11] = Cell Viability - NIH 3T3 (AID 541; active = well fitted curve in the direction sought with a large enough effect; an effect the other way counts as inactive or inconclusive;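 also: cells exposed to compound for 40 hours; nearly all actives have a fitted effect of over 25% in size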; also: potency is read from the fitted curve at half-maximal effect); conditions: NIH 3T3 cell viability, qHTS; activity change, negative = cytotoxicity: at 92.2 µM (top of the series)
Summary of the method: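 Cells seeded at 1000/well, rested 5 hr at 37 °C, then dosed and incubated 40 hr at 37 °C. CellTiter-Glo added, 20 min room temperature, luminescence read. AC50 by Hill fit.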

[12] = Cell Viability - LYMP2-001 (AID 921; active = well fitted curve in the direction sought with a large enough effect; an effect the other way counts as inactive or inconclusive; also: nearly all actives have a fitted effect of over 70% in size); conditions: LYMP2-001 lymphoblastoid cell viability; series mostly up to 92.2 µM
Summary of the method: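 Cellular ATP loss read by luciferase luminescence after 24 h compound exposure at 37 C in complete medium. LYMP2-001 lymphoblastoid cells, 2500/well; qHTS concentration-response data fitted with Hill equation for AC50.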

[13] = MultiTox-Fluor Cytotoxicity Assay - LYMP1-002 - Dead Cells (AID 960; active = well fitted curve in the direction sought with a large enough effect; an effect the other way counts as inactive or inconclusive; also: nearly all actives have a fitted effect of over 60% in size); conditions: LYMP1-002 lymphoblastoid cells, dead-cell protease fluorescence; series mostly up to 46.1 µM
Summary of the method: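 Cells were plated, rested 5 hr, then treated with compound dilution series for 16 hr at 37 C. After adding substrate reagent and 60 min at room temperature, dead-cell protease fluorescence gave concentration-response curves fitted by the Hill equation.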

[14] = target: Estrogen receptor (Homo sapiens) (UniProt P03372); test: qHTS assay for small molecule agonists of estrogen receptor alpha signaling (AID 588514); conditions: ER-alpha-UAS-bla HEK293, beta-lactamase ratio, 18 h; series mostly up to 76.8 µM; also: nearly all actives have a fitted effect of over 70% in size
Summary of the method: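 Efficacy is expressed against 20 nM 17-beta-estradiol (100%) and DMSO basal (0%); EC50 from Hill equation. Assay: beta-lactamase reporter in ER-alpha-UAS-bla HEK 293 cells, 18 h compound incubation, CCF4 detection.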

[15] = target: Peroxisome proliferator-activated receptor gamma (Homo sapiens) (UniProt P37231); test: qHTS assay for small molecule antagonists of peroxisome proliferator-activated receptor gamma signaling (AID 588537; active = well fitted inhibition curve with a large enough effect in the signal ratio, with a control signal flat, not every such curve was filed as active; the % refers to the signal ratio;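 also: reporter cells co-stimulated with 50 nM rosiglitazone agonist during compound treatment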); conditions: HEK293 PPARg-UAS-bla, beta-lactamase ratio, antagonist mode; series mostly up to 76.8 µM
Summary of the method: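 Fluorescence at 460 and 530 nm (405 nm excitation) reported beta-lactamase cleavage of CCF4 after 2 h room-temperature loading. HEK293 reporter cells in 1% charcoal/dextran-treated FBS had received compound and rosiglitazone for 16 h.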

[16] = target: Thyroid hormone receptor beta (Homo sapiens) (UniProt P10828); test: qHTS assay for small molecule antagonists of thyroid hormone receptor beta signaling (AID 588547; active = well fitted inhibition curve with a large enough effect in the signal ratio, with a control signal flat, not every such curve was filed as active; the % refers to the signal ratio;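 also: cells stimulated with 0.4 nM T3 agonist during compound exposure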); conditions: TR-UAS-bla HEK293, beta-lactamase ratio, antagonist mode, 18 h
Summary of the method: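 TR-UAS-bla GripTite HEK293 cells in 2% charcoal/dextran FBS medium; compounds 0.59 nM to 92 uM with T3 at 0.4nM final, 18 h at 37 C. Beta-lactamase read by CCF4 fluorescence (460/530 nm); Hill fits gave IC50 and efficacy.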

[17] = qHTS assay for small molecule agonists of the antioxidant response element (ARE) signaling pathway (AID 651741; active = well fitted activation curve with a large enough effect in the signal ratio; the % refers to the signal ratio; also: potency is read from the fitted curve at half-maximal effect); conditions: HepG2 ARE-bla reporter, beta-lactamase FRET ratio, 16 h; series mostly up to 96 µM
Summary of the method: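 Stably integrated ARE-beta-lactamase reporter HepG2 cells; 16 h compound incubation, 37 C; LiveBLAzer FRET substrate 2 h at room temperature; fluorescence intensity.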

[18] = qHTS assay to identify small molecules that stimulate interleukin-8 (IL-8) secretion (AID 651758; active = well fitted activation curve with a large enough effect in the signal ratio; the % refers to the signal ratio); conditions: HTRF ratio (665/615); series mostly up to 92.2 µM
Summary of the method: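 Compounds are added to THP-1 cells (2000 per well) and left 16 hrs at 37 C. A labeled anti-IL-8 antibody pair is then added, and IL-8 secretion is measured by time-resolved FRET after 1-3 hrs at room temperature.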

[19] = qHTS assay for small molecule antagonists of peroxisome proliferator-activated receptor delta signaling (AID 588535; active = well fitted inhibition curve with a large enough effect in the signal ratio, with a control signal flat, not every such curve was filed as active; the % refers to the signal ratio;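 as to max response: cells co-treated with a PPAR-delta agonist as stimulator during compound exposure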); conditions: HEK293T PPARd-UAS-bla, beta-lactamase FRET ratio, 18 h; 460 nm channel
Summary of the method: (§1)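 Fluorescence from CCF4-loaded GeneBLAzer PPAR-delta-UAS-bla HEK293T cells (2 hrs RT loading) quantified reporter inhibition after an 18 hr, 37 C compound exposure across a titration.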

[20] = target: Peroxisome proliferator-activated receptor delta (Homo sapiens) (UniProt Q03181); test: as above; conditions: HEK293T PPARd-UAS-bla, beta-lactamase FRET ratio, 18 h; series mostly up to 76.7 µM
Summary of the method: as §1

Peroxisome proliferator-activated receptor delta (Homo sapiens), sequence (Q03181 whole entry, looked up): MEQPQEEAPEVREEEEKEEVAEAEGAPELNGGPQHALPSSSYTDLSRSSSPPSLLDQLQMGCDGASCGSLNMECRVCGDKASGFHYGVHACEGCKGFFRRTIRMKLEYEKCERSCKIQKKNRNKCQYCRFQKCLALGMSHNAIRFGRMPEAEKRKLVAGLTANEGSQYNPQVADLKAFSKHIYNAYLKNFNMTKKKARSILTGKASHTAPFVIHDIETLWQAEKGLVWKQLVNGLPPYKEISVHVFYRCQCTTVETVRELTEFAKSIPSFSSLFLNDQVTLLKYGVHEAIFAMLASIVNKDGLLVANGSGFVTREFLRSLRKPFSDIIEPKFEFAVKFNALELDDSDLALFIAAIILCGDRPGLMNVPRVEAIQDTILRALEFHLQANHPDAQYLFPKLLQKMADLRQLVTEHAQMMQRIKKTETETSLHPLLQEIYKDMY
Peroxisome proliferator-activated receptor gamma (Homo sapiens), sequence (P37231 whole entry, looked up): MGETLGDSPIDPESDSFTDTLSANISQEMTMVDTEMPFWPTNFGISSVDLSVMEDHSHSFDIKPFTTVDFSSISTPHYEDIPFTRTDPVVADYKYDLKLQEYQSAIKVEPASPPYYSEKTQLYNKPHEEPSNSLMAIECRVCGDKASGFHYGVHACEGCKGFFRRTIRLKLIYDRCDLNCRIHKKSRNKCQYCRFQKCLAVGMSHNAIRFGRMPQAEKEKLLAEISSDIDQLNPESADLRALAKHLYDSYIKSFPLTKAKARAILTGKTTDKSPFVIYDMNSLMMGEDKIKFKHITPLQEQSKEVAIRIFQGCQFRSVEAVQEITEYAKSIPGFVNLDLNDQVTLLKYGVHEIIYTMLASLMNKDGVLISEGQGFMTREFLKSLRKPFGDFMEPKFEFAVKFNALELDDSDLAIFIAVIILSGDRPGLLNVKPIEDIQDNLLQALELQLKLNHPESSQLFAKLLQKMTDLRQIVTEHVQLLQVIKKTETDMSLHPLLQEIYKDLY
Glucocorticoid receptor (Homo sapiens), sequence (P04150 whole entry, looked up): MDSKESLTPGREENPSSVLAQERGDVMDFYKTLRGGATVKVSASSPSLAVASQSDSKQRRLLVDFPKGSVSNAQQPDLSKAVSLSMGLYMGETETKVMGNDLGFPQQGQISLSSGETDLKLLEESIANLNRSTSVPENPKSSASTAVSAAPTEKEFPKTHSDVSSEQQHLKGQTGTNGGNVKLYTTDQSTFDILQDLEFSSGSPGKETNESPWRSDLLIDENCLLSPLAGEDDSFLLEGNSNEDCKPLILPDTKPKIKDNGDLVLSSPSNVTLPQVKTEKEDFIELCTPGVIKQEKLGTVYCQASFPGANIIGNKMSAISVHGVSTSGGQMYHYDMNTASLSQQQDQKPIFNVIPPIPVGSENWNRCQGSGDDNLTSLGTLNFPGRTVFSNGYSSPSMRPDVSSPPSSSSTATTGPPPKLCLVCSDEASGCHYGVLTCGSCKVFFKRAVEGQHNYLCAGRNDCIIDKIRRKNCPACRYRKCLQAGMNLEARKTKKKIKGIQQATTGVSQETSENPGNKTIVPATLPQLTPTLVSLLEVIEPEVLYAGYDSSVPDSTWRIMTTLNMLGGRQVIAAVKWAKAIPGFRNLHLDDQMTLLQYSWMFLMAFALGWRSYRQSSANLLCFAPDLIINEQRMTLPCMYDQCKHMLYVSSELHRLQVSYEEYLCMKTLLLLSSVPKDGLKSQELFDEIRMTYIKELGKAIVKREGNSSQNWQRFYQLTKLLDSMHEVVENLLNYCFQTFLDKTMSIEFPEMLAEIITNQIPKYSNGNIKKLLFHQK
Estrogen receptor (Homo sapiens), sequence (P03372 whole entry, looked up): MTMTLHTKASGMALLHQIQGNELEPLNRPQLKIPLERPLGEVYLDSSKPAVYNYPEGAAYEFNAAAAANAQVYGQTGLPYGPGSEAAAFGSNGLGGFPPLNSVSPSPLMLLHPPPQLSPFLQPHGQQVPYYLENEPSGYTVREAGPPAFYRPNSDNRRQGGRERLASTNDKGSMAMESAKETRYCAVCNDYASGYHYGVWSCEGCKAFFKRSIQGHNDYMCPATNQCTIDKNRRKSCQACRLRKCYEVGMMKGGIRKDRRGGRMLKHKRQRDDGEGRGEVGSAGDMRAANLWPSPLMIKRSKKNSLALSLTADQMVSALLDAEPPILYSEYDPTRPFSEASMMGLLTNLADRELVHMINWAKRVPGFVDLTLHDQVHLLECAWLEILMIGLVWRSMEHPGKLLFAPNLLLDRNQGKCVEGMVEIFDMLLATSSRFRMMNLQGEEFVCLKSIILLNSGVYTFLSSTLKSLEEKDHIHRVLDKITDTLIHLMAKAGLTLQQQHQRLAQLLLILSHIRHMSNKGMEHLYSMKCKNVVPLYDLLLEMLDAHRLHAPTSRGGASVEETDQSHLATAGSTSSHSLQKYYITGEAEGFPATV
Thyroid hormone receptor beta (Homo sapiens), sequence (P10828 whole entry, looked up): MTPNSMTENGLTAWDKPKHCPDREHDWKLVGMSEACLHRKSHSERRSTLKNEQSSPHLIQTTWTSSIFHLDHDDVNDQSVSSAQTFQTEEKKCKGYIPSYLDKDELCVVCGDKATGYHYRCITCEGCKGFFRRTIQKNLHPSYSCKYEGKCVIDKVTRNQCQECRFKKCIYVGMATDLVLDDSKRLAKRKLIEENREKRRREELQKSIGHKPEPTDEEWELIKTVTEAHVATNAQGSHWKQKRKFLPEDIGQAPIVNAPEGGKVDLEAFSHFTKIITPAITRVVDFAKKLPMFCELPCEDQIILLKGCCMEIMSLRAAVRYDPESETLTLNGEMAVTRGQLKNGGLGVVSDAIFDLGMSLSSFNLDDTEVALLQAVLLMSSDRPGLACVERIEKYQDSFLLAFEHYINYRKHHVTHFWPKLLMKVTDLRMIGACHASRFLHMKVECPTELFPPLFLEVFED
Vitamin D3 receptor (Homo sapiens), sequence (P11473 whole entry, looked up): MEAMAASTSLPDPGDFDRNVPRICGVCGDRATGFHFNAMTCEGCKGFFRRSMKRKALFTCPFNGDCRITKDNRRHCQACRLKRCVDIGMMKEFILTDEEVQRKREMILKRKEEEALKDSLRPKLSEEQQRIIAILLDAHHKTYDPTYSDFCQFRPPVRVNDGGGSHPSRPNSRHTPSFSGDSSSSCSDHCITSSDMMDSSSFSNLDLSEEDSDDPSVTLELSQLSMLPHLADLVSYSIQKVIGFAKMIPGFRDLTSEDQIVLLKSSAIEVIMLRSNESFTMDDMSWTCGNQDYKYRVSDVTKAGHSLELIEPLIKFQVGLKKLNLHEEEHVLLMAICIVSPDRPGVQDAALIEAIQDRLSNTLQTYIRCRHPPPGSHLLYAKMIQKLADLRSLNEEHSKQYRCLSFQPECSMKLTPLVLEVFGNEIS

SMILES | Potency [1] | Potency [2] | activation [3] | outcome [4] | outcome [5] | outcome [6] | outcome [7] | activation [8] | Potency [9] | Potency [10] | Potency [11] | Potency [12] | Potency [13] | Potency [14] | Potency [15] | activity change % (negative = inhibition) [16] | Potency [17] | Potency [18] | max response [19] | outcome [20]
Nc1ccccc1-c1ccccc1 | > 92 µM (inactive) | > 92 µM (inactive) | -2.58% (inactive) | inactive | inactive | inactive | inactive | -2.55% (inactive) | inactive | – | – | – | – | – | – | – | – | – | – | –
Oc1cccc(Cl)c1Cl | > 92 µM (inactive) | – | -0.403% (inactive) | inactive | inactive | – | – | – | inactive | inactive | inactive | inactive | inactive | inactive | inactive | 9.41% (inactive) | – | – | – | –
N#CCCCCC#N | > 92 µM (inactive) | – | -2.66% (inactive) | inactive | inactive | inactive | inactive | – | inactive | inactive | – | inactive | inactive | – | – | -18.7% (inactive) | inactive | inactive | – | –
C/C=C/CC#N | > 92 µM (inactive) | – | – | – | inactive | – | – | – | – | inactive | inactive | inactive | – | inactive | – | 15.6% (inactive) | – | inactive | -4.54% | inactive
CC(=O)[O-].CC(=O)[O-].CC(=O)[O-].[Cr+3] | > 92 µM (inactive) | – | – | – | – | – | – | – | inactive | inactive | inactive | – | – | – | – | – | inactive | – | – | –
Clc1cccc(Cl)c1Cl | > 92 µM (inactive) | > 92 µM (inactive) | -0.532% (inactive) | inactive | inactive | – | inactive | -0.304% (inactive) and 0.362% (inactive) | inactive | – | inactive | inactive | inactive | – | inactive | -6.61% (inactive) and -16.3% (inactive) | inactive | inactive | -24.3% | inactive
CC(C#N)CCC#N (stereo not drawn) | > 92 µM (inactive) | > 92 µM (inactive) | 5.21% (inactive) | inactive | inactive | inactive | – | 0.705% (inactive) | inactive | – | inactive | inactive | – | inactive | inactive | 9.23% (inactive) | inactive | inactive | 27.1% | inactive
CCOS(C)(=O)=O | > 92 µM (inactive) | > 92 µM (inactive) | – | – | inactive | inactive | inactive | 0.8% (inactive) | inactive | – | inactive | inactive | inactive | – | – | -1.09% (inactive) | – | – | -10.7% | inactive
Cc1ccc(N)cc1N | > 92 µM (inactive) | – | -6.12% (inactive) and -1.93% (inactive) | inactive | inactive | inactive | inactive | -0.705% (inactive) and -3.37% (inactive) | – | inactive | – | inactive | – | inactive | inactive | 0.49% (inactive) and -2.4% (inactive) | – | – | 0.381% and -13.2% | inactive
N#CCBr | – | > 92 µM (inactive) | -5.38% (inactive) | – | – | inactive | – | 0.342% (inactive) | – | inactive | 10 µM (active) | inactive | – | inactive | – | 11.7% (inactive) | 16.8 µM (active) | – | – | –
CCOC(=O)C1OC1(C)c1ccccc1 (stereo not drawn) | > 92 µM (inactive) | – | -3.51% (inactive) | inactive | – | – | – | – | inactive | inactive | – | inactive | inactive | – | inactive | 6.83% (inactive) | – | inactive | – | –
O=C(O)c1cc(Cl)ccc1Cl | – | > 92 µM (inactive) | -4.37% (inactive) | inactive | – | – | inactive | – | inactive | inactive | – | inactive | inactive | – | – | – | inactive | – | 35.4% | inactive
O=P(OCCCl)(OCCCl)OCCCl | – | > 92 µM (inactive) | – | inactive | inactive | inactive | inactive | – | inactive | inactive | – | inactive | inactive | – | – | 2.42% (inactive) | inactive | inactive | 19.2% | inactive
CCCCOCC1CO1 (stereo not drawn) | – | > 92 µM (inactive) | -2.49% (inactive) | inactive | inactive | inactive | inactive | – | inactive | inactive | – | inactive | inactive | – | inactive | – | – | – | 13.9% | inactive
